The source of these data is PubChem BioAssay AID463173 (ICCB-Longwood Screening Facility, Harvard Medical School, 2010).

Out of some 52,000 compounds screened, about 4,300 (8.3%) were called active. Rule as the data show it: active = survival mostly below about 52% (no sharp cut-off); inactive = mostly above about 56%. This excerpt belongs to a sample that is enriched for actives.

For the assay, the system named is DeltatarO mutant. Put plainly: growth inhibition of S. aureus wild type versus tarO mutant, primary screen, teichoic acid synthesis inhibitors, RN4220, OD600 (AID 463173). The note with it: OD600, 18 h, stronger effect = lower value, screened at 18.75 µg/mL (by protocol).
Consider `CCOC(=O)N1CCC(NC(=O)c2cnn(-c3ccc(C)cc3C)c2C2CCN(C(=O)OC(C)(C)C)CC2)CC1`, for which the survival was 124% (inactive).
Then `COc1ccc(CCNC(=O)C(=O)NCC(c2ccco2)S(=O)(=O)c2ccccc2)cc1OC` (configuration not stated), with 54% (inactive); and `Cc1c(C(=O)NCc2ccc(Cl)cc2)sc2nc3n(c(=O)c12)CCCC3`, with 95% (inactive); and `Cc1nn(C)c2c1c(-c1ccccc1)cc(=O)n2Cc1c(F)cccc1Cl`, with -5% (active).
The same measure for `COc1ccc(-n2nc3cc(C)c(NC(=O)Cc4ccc(Cl)cc4)cc3n2)cc1`: 56% (inactive); for `Cc1ccccc1CNC(=O)C1CCN(S(=O)(=O)Cc2ccccc2)CC1`: 75% (inactive); for `COc1ccc(-c2ccc(CCC(=O)O)n2-c2ccccc2O)cc1`: 124% (inactive).
Then `Cc1ccc(OCCOCCn2c(-c3ccc(Cl)cc3)nc3ccccc3c2=O)cc1`, with 39% (active); and `CCOC(=O)c1cnc2ccc(OC)cc2c1Nc1ccc(OCc2ccccc2Cl)cc1`, with 8% (active).
As to `CCc1ccc(S(=O)(=O)Nc2cc3c(cc2N2CCOCC2)n(C)c(=O)c(=O)n3C)cc1`, the survival is 6% (active).
Then `CC(C)c1ccc(OCC(=O)Nc2cc(-c3ccccc3)no2)cc1`, with 110% (inactive).
For `O=C(NC1CCN(Cc2nnnn2Cc2ccc3c(c2)OCO3)CC1)c1ccccc1F`, the survival is 91% (inactive).
Then `Cc1ccc(OCc2ccc(-c3nc(C#N)c(N4CCC(C)CC4)o3)o2)cc1`, with 58% (inactive); and `COc1ccc(-c2cc(C(=O)Nc3ccc(C#N)cc3)no2)cc1`, with 46% (inactive); and `Cc1nc2nc(NCc3cccc(Br)c3)[nH]n2c(=O)c1Cc1ccccc1`, with 54% (inactive).
For `Cc1sc(N)nc1-c1cccs1`, the survival is 96% (inactive).
The same measure for `CCOc1cc(C(=O)Nc2cccc3cccnc23)cc(OCC)c1OCC`: 10% (active); for `O=C(c1ccc2c(c1)CCN2S(=O)(=O)c1ccccc1)N1CCN(c2cccc(Cl)c2)CC1`: 45% (inactive); for `CCOC(=O)c1sc2cccc(F)c2c1S(=O)(=O)N1CCN(c2cccc(Cl)c2)CC1`: 102% (inactive).
The same measure for `CCSc1nnc2c(n1)OC(c1ccc(OC)c(OC)c1)N(C(C)=O)c1ccccc1-2` (configuration not stated): 53% (inactive); for `COc1ccc(C)cc1NC(=O)COc1cc(=O)n(C)c2ccccc12`: 90% (inactive).
The same measure for `Cn1nnnc1SCCCNCc1ccccc1OCc1ccc(F)cc1`: 57% (active).
With `COc1ccc(CNC(=O)C2CCCN(C(=O)c3cnn(-c4ccc(F)cc4)c3-n3cccc3)C2)cc1` (configuration not stated), the survival is 86% (inactive).
Turning to `CCOc1ccccc1C(=O)Nc1cc2c(cc1N1CCOCC1)n(C)c(=O)n2C`, the survival is 77% (inactive).
The same measure for `COc1ccc(C(=O)NCCc2nc3ccccc3[nH]2)cc1`: 127% (inactive); for `Cc1cccc(C)c1OCc1cc(=O)n2c3c(sc2n1)CCCC3`: -17% (active).
Then `CCOC(=O)c1ccccc1NC(=O)Cc1c(C(=O)O)c(C)cn1C`, with 17% (active).
